Shown are actives, neighbours in structure and some others; about 0.34% of the full set was active somewhere.
Epigenetic derep = Quantitative High-Throughput Screen for Regulators of Epigenetic Control | Potency, µM (highest dose often 53.9 µM), inactives show at the highest dose GFP activation, most hits filed as activators | murine LDR cells, GFP reporter derepression, 30 h | AID 1865, 2009 | 280,000 tested, 0.2% active; note: potency is the fitted concentration of half-maximal effect; % of control where 0% means no effect; nearly all actives have a fitted effect of over 60% in size
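Murine LDR cells carrying a silenced, genomically integrated CMV-driven GFP reporter were exposed to compound for 30 hours at 37 C. After PBS washes, GFP-positive cells (20–120 um objects) were counted by laser-scanning microplate cytometry.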
Vif-APOBEC3F blk = qHTS for Inhibitors of Vif-A3F Interactions: qHTS. HeLa A3F-eYFP + Vif (tagged APOBEC3F with the HIV-1 protein that degrades it), YFP fluorescence increase. Potency, µM (highest dose often 46.1 µM), for the others: top-dose activity, negative = active. 390,000 tested, 0.2% active; note: potency is the fitted concentration of half-maximal effect; % of control where 0% means no effect; nearly all actives have a fitted effect of over 65% in size
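HeLa cells stably expressing A3F-eYFP plus Vif, plated and incubated overnight at 37 deg C, then exposed to compounds overnight at 37 deg C. Blocked degradation read as raised yellow fluorescence (Ex 488/Em 500-530).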
Vif-A3G inh = qHTS for Inhibitors of Vif-A3G Interactions: qHTS | HeLa A3G-eYFP + Vif (tagged APOBEC3G with the HIV-1 protein that degrades it), YFP fluorescence, overnight | Potency, µM (doses to about 46.1 µM), inactives show top-dose activity, negative = active, actives largely listed as inhibitors | 410,000 tested, 0.076% active | AID 602310, 2012; note: potency is the fitted concentration of half-maximal effect; % is set by controls: 0 for no effect and ±100 for the full control effect; nearly all actives have a fitted effect of over 60% in size
Target sequence (Q9HC16 whole entry, looked up): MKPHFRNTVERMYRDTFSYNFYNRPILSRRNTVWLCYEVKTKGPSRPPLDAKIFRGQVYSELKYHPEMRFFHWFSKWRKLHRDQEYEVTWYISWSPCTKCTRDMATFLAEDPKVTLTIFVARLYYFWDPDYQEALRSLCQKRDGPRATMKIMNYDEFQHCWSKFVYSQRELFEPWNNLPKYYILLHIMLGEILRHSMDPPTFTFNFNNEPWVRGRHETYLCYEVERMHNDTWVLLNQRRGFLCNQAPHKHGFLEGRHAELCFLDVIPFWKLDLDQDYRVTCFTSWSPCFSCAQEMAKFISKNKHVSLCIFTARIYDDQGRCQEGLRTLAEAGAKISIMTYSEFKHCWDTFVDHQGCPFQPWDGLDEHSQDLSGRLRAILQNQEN
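HeLa cells stably expressing Vif and C-terminally eYFP-tagged A3G, seeded overnight at 37 deg C, then exposed to compound by pintool overnight at 37 deg C. Rise in yellow fluorescence (Ex 488/Em 500-530, Acumen) marks blocked Vif-driven A3G degradation.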
miR-21 act = qHTS Assay for Modulators of miRNAs and/orActivators of miR-21; Potency, µM (series often up to 38.3 µM), for the others: at the highest dose activity change, positive = activation, most hits filed as activators; HeLa miR-21 FLuc reporter, luciferase, 48 h; 340,000 tested, under 10 active;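 note: % of control where 0% means no effect; miR-21 action dims this reporter so a rising signal means less miR-21 action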
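HeLa cells endogenously expressing miR-21, stably carrying CMV-driven firefly luciferase with a downstream miR-21 binding site, 2000 cells/well. Titrations up to approximately 40 uM, 48 hours; luciferase luminescence read.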
* hit, by the source's call; u = inconclusive; x = no result given; [ ] = dose if it differs, or a comment. Calls come from the whole dose curve; as a rule, active = well fitted curve in the direction sought with a large enough effect; inconclusive = small, poorly fitted or top-dose-only effect, or another doubt; inactive = no such curve, though single readings can be large; an effect the other way counts as inactive or inconclusive.

SMILES	Epigenetic derep	Vif-APOBEC3F blk	Vif-A3G inh	miR-21 act
COc1cc(/C=C2\SC(=S)N(Nc3ncc(C(F)(F)F)cc3Cl)C2=O)ccc1O	1%	22µM*	u	-7%
C=C(c1nc2ccccc2s1)C1Cc2cccc3c2N(CCC3)C1 (stereo not given)	x	x	11%	x
Cc1ccc(S(=O)(=O)/N=C2/NC(=O)/C(=C/c3cc([N+](=O)[O-])ccc3O)S2)cc1	x	u	-12%	-1%
CCOC(=O)COn1c(=O)c(-c2ccc(Br)cc2)[n+]([O-])c2ccccc21	x	1.8µM*	0%	-11%
COc1ccccc1N1CCN(c2ccc3c(c2)S(=O)(=O)c2cccc(C(=O)NCc4ccc(F)cc4)c2C3=O)CC1	x	-7%	-5%	x
Cc1ccc(N2C(=O)CSC23C(=O)N(CC(=O)Nc2ccccc2F)c2ccccc23)cc1C (stereo not given)	1%	10%	-4%	-10%
COc1ccc(NC(=O)C(=O)NCc2ccco2)c(OC)c1	-2%	2%	6%	-8%
Oc1[nH]c2ccccc2c1N=NC(=S)N1CCOCC1	4µM*	-9%	-18%	18%
Cc1ccc(NC(=O)C2CCCN2S(=O)(=O)c2cccc3nsnc23)c(Br)c1 (stereo not given)	-1%	0%	0%	4%
CN(c1ccccc1)c1nc(C#N)nc(N2CCOCC2)n1	x	x	-1%	x
CCc1c(C)nc(SCC(=O)c2cccs2)c(C#N)c1C	9%	u	13µM*	-57%
O=C(Nc1ccccc1)Nc1cccc(Cl)c1Cl	0%	-14%	-4%	-9%
CC1(C)CC(=O)C2=C(C1)NC(Nc1nc3ccccc3o1)=NC2c1ccccc1Cl (stereo not given)	x	x	1%	x
C[n+]1ccccc1/C=C1\Sc2ccccc2N1CCO	x	-12%	-15%	11%
O=C(NCc1cccc(C(F)(F)F)c1)c1cccc2c1C(=O)c1ccc(N3CCC(Cc4ccccc4)CC3)cc1S2(=O)=O	x	22µM*	u	x
O=C(/C=C/c1ccncc1)c1cc(Cl)ccc1O	1%	25µM*	u	-5%
COc1cccc(N=C2NC(=O)/C(=C/c3cc([N+](=O)[O-])ccc3O)S2)c1	x	25µM*	u	1%
CCOC(=O)c1cnc(-n2nc(C)cc2C)nc1NNc1nc(-c2ccccc2)cc(-c2ccccc2)n1	0%	7.1µM*	1%	-1%
Cc1cc(-c2ccccc2)nc(N/N=C/c2ccccc2F)n1	x	22µM*	-7%	-10%
CCN1/C(=C\c2ccc3cc(C)ccc3[n+]2CC)Sc2cc(C)c(C)cc21	3.2µM*	u	15%	x
CCN(CC)c1ccc(/C=C/C(=O)c2ccc(Br)cc2)cc1	16%	25µM*	u	-11%
Cn1cnnc1Sc1nc2ccccc2nc1NS(=O)(=O)c1ccccc1	2%	u	-2%	-4%
CN(C)c1ccc(/C=C/c2cc[n+](C)cc2)cc1	11µM*	u	u	u
COc1ccc(C2c3ccc(O)cc3Oc3ncn4nc(-c5ccccn5)nc4c32)cc1OC (stereo not given)	0%	-17%	-2%	-17%
CN(C)c1ccc(/C=C2\SC(=S)N(Nc3ncc(C(F)(F)F)cc3Cl)C2=O)cc1	14µM*	10µM*	u	0%
SMILES	Epigenetic derep	Vif-APOBEC3F blk	Vif-A3G inh	miR-21 act
CCN(C(=O)Cn1ncc2c1-c1cc(C)ccc1OC2)c1cc(Cl)ccc1OC	0%	11%	1%	14%
O=C(Nc1ccc(Oc2ccc(NC(=O)Nc3ccccc3Cl)cc2)cc1)Nc1ccccc1Cl	1%	11µM*	-2%	-9%
Cc1cc(Cn2cnc3c(cnn3C(C)(C)C)c2=O)ccc1F	x	x	2%	x
COc1ccc(Nc2nc3ccccc3n3nnnc23)cc1	3%	u	-5%	-6%
CCCCCCc1cc2cc(-c3nnc(-c4ccccc4OC)o3)c(=O)oc2cc1O	u	u	13µM*	8%
O=C(NCCc1ccccc1)c1ccc(Nc2nc3ccccc3n3nnnc23)cc1	11%	-11%	-6%	-2%
Cc1ccc2oc(=O)c3cc(C(=O)N(Cc4ccccc4)C(C)C)sc3c2c1	-1%	5%	-4%	-3%
Cc1ccc(-c2nc3sc(C#N)c(N)n3c(=O)c2C#N)cc1	u	6.3µM*	-6%	-3%
CC(=O)c1sc2nc(-c3cccs3)cc(C(F)(F)F)c2c1N	16µM*	5µM*	u	-4%
Oc1c(CN2CCOCC2)cc(COCc2ccccc2)c2cccnc12	4µM*	u	-10%	19%
COC(=O)c1ccccc1NC(=O)Cn1nc(C(F)(F)F)c2c1CCCC2	-1%	1%	9%	10%
CN(C)CCN(Cc1ccccc1)S(=O)(=O)c1ccc(-c2cc(C(F)(F)F)on2)s1	-4%	3%	3%	0%
CCN=C1S/C(=C\c2ccc(N3CCOCC3)cc2C)C(=O)N1CC	0%	u	u	-14%
CCCC[C@@H](C=O)NC(=O)[C@H](CC(C)C)NC(=O)OCc1ccccc1	5%	x	x	x
COc1ccc(S(=O)(=O)N2CCN(c3nc(-c4ccccc4)nc4ccccc34)CC2)cc1	x	x	2%	x
CSc1cccc(NC(=O)c2cc3c(COC(C)=O)cnc(C)c3oc2=O)c1	3%	10µM*	u	-2%
COc1ccc(Cl)c(Cn2cnc3c(cnn3C(C)(C)C)c2=O)c1	x	x	-2%	x
CC(=O)NC(c1ccc(C)cc1)c1cc(Cl)c2cccnc2c1O (stereo not given)	x	-16%	-16%	28%
COc1ccc(-n2c(O)c(/C=N/NS(=O)(=O)c3ccc(C)c([N+](=O)[O-])c3)c3ccccc3c2=O)cc1OC	5%	13µM*	3.5µM*	-11%
Cc1cc(C)c(NC(=O)c2cc(C)nc3c2c(C)nn3-c2cccc(F)c2)c(C)c1	1%	1%	-9%	-1%
COc1cc(/C=C2/SC(=S)N(CC3CCCO3)C2=O)ccc1O (stereo not given)	3%	32µM*	5%	-56%
CN1/C(=C\C=C2/C(=O)Oc3ccccc3C2=O)C(C)(C)c2ccccc21	14µM*	u	7%	-30%
CC(=O)Nc1sc2c(c1-c1nc3ccccc3s1)CN(C(C)C)CC2	x	10µM*	13µM*	x
O=C(NCc1cc(C(F)(F)F)ccc1Cl)c1cccc2c1C(=O)c1ccc(N3CCCCC3)cc1S2(=O)=O	x	-5%	-10%	x
Cc1ccc(C)c(NC(=O)N2CC=C(c3c[nH]c4ccccc34)CC2)c1	u	25µM*	u	-16%
SMILES	Epigenetic derep	Vif-APOBEC3F blk	Vif-A3G inh	miR-21 act
CCN(CC)/[N+]([O-])=N/Oc1ccc([N+](=O)[O-])cc1[N+](=O)[O-]	x	x	-1%	x
CC(C)(C)n1ncc2c(=O)n(Cc3cc(F)ccc3Cl)cnc21	x	x	-1%	x
Cc1ccc2c(/C=C/c3ccc(N(C)C)cc3)c(C)cnc2c1	x	x	-16%	x
O=C(NCc1ccccc1Cl)c1ccc(Nc2nc3ccccc3n3nnnc23)cc1	10µM*	u	-14%	-12%
Cc1[nH]c2ccccc2c1/C=N/NC(=O)c1ccccc1	x	0%	-5%	-34%
Oc1[nH]c2ccccc2c1N=Nc1ccccc1Cl	x	22µM*	-15%	x
CC(=O)Oc1ccc(-n2c(=O)c3ccccc3c3ccccc3c2=O)cc1	0%	0%	0%	-2%
CC(=O)OCCNc1cc(N2CCN(C)CC2)c2noc3c2c1C(=O)c1ccccc1-3	2%	u	u	1%
CC1CCN(c2ccc3c(c2)S(=O)(=O)c2cccc(C(=O)NCc4cccc(F)c4)c2C3=O)CC1	x	u	20µM*	x
